# Results taken from paper PMC7862700, “An all-to-all approach to the identification of sequence-specific readers for epigenetic DNA modifications on cytosine”.
# Tests used:
# Experiment in all cases: DAPPL (digital affinity profiling via proximity ligation, sequencing); 10 mM Tris-HCl pH 7.5, 50 mM NaCl, 1 mM DTT, 4% glycerol, room temperature, 30 min; GST-TFs on glutathione beads, 16-mer random dsDNA library, 0.1% formaldehyde crosslink after washing; high values mean tight binding
# FLI1 = target: T1, FLI1 (Homo sapiens, UniProt Q01543 1-452); conditions: protein: recombinant; tags: N-terminal GST; dsDNA, one strand shown
# T1 sequence: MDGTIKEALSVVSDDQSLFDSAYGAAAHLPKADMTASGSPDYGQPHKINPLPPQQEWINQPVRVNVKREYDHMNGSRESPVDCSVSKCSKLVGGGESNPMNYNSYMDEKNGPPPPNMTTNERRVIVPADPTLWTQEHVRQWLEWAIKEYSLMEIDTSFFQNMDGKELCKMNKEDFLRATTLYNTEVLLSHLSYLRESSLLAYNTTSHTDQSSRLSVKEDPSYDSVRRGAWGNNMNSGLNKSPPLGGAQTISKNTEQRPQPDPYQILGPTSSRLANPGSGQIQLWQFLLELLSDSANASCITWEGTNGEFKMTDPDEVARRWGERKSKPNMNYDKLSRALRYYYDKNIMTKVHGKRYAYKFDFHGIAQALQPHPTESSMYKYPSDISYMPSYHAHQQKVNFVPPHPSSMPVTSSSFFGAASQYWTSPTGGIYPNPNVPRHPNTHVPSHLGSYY
# How it was run: (§1)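 Pools of DNA-barcoded human transcription factors, expressed in yeast as GST fusions on glutathione beads and combined with a tag-only sample, were incubated with 200 nmole of a 16-mer random double-stranded DNA library. Incubation took 30 min at room temperature in Tris/NaCl/DTT/glycerol buffer and was followed by washing, 0.1% formaldehyde crosslinking, proximity ligation (BsaI/T4 ligase, 1 h, 37 °C), PCR amplification and sequencing on an Illumina NextSeq500. Binding signal is the ratio of a hexamer's read frequency for a factor to its frequency for the tag-only sample.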
# ELK1 = target: T2, ELK1 (Homo sapiens, UniProt P19419 1-428); conditions: protein: recombinant; tags: N-terminal GST; dsDNA, one strand shown
# T2 sequence: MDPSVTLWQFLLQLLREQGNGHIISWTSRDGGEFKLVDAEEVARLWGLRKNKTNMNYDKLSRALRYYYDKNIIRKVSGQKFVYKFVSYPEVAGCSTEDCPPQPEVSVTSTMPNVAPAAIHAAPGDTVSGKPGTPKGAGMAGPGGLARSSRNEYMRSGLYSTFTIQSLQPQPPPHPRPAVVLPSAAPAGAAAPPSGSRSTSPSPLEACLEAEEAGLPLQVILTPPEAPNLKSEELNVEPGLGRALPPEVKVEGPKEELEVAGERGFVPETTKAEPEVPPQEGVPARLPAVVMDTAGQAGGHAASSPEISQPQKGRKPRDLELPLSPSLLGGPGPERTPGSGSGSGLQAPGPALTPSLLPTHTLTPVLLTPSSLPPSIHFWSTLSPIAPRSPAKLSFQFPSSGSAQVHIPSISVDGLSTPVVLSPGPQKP
# How it was run: as §1
# GABPA = target: T3, GABPA (Homo sapiens, UniProt Q06546 1-454); conditions: protein: recombinant; tags: N-terminal GST; dsDNA, one strand shown
# T3 sequence: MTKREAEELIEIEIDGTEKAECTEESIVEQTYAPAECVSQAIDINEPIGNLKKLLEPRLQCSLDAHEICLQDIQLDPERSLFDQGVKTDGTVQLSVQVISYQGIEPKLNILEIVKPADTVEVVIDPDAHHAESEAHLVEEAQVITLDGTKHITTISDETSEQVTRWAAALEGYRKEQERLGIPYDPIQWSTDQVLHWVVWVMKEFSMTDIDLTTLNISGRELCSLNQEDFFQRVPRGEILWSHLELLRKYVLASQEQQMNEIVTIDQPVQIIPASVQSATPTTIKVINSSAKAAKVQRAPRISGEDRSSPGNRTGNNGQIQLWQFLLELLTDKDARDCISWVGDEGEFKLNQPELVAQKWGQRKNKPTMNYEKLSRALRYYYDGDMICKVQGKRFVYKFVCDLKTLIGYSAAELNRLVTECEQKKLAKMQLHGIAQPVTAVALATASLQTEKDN
# How it was run: as §1
# ERG = target: T4, ERG (Homo sapiens, UniProt P11308 1-479); conditions: protein: recombinant; tags: N-terminal GST; dsDNA, one strand shown
# T4 sequence: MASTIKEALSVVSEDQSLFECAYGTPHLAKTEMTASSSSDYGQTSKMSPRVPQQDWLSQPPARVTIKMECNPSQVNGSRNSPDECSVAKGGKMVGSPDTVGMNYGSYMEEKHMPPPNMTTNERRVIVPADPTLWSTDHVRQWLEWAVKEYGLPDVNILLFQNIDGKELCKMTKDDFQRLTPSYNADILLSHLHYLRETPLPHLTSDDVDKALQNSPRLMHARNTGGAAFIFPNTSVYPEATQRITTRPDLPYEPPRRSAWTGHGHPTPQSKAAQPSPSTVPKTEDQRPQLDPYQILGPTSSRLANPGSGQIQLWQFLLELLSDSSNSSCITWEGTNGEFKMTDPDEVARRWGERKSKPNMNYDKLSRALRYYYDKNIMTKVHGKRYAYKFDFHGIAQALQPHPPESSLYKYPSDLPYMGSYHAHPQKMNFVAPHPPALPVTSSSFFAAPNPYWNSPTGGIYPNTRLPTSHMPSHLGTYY
# How it was run: as §1
# ELF1 = ELF1 (Homo sapiens, UniProt P32519 1-619); conditions: protein: recombinant; tags: N-terminal GST; dsDNA, one strand shown
# Chain of ELF1 (P32519 whole entry): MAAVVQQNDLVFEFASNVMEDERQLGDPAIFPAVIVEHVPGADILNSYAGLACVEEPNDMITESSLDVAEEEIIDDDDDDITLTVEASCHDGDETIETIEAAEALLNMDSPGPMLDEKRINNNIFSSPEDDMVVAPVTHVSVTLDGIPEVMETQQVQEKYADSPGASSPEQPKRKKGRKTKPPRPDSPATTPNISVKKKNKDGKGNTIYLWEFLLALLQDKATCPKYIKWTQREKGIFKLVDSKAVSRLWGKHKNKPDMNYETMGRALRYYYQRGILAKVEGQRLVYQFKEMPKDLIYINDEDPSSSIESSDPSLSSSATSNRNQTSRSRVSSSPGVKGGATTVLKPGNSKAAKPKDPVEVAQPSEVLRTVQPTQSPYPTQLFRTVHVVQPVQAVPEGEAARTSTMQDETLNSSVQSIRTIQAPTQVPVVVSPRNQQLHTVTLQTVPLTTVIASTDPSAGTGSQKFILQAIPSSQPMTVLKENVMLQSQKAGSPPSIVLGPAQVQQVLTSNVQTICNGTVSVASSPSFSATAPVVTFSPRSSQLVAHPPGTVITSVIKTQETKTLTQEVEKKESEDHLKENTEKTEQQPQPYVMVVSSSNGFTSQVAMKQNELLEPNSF
# How it was run: as §1
# EHF = target: T5, EHF (Homo sapiens, UniProt Q9NZC4 1-300); conditions: protein: recombinant; tags: N-terminal GST; dsDNA, one strand shown
# T5 sequence: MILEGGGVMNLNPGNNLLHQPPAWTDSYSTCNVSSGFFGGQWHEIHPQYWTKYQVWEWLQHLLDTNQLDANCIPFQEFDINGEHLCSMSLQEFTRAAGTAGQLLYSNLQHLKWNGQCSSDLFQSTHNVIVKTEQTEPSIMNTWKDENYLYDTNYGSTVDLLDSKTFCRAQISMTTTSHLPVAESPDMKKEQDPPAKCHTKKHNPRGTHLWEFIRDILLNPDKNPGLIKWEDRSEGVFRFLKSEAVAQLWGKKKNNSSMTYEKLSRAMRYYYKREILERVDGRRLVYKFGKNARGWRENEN
# How it was run: as §1
# SPI1 = SPI1 (Homo sapiens, UniProt P17947 1-270); conditions: protein: recombinant; tags: N-terminal GST; dsDNA, one strand shown
# How it was run: as §1
# SPIB = SPIB (Homo sapiens, UniProt Q01892 1-262); conditions: protein: recombinant; tags: N-terminal GST; dsDNA, one strand shown
# Chain of SPIB (Q01892 whole entry): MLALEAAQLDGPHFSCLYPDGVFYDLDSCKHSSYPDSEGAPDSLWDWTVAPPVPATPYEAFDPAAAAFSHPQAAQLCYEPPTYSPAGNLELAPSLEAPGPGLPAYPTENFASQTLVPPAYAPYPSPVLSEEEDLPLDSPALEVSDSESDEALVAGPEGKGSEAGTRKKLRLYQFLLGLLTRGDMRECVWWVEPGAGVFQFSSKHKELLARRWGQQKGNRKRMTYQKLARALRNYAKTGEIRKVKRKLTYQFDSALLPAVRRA
# How it was run: as §1
# ELK3 = target: T6, ELK3 (Homo sapiens, UniProt P41970 1-407); conditions: protein: recombinant; tags: N-terminal GST; dsDNA, one strand shown
# T6 sequence: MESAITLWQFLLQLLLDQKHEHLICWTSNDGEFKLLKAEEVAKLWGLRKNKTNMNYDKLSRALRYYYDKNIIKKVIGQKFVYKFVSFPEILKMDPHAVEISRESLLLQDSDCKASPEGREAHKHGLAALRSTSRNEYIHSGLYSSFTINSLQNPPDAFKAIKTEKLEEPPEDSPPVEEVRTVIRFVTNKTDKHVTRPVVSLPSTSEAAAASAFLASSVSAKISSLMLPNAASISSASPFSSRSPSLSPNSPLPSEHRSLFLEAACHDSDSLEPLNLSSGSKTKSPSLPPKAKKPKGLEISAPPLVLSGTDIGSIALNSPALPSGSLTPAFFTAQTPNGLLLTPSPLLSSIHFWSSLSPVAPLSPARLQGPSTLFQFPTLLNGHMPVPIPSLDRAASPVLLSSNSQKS
# How it was run: as §1
# FEV = target: T7, FEV (Homo sapiens, UniProt Q99581 1-238); conditions: protein: recombinant; tags: N-terminal GST; dsDNA, one strand shown
# T7 sequence: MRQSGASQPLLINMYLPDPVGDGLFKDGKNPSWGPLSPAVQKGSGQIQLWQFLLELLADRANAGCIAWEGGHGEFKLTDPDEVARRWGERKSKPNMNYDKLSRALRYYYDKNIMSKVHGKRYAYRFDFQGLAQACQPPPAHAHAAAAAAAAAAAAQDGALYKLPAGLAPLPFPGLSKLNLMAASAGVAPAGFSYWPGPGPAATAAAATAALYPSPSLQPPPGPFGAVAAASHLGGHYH
# How it was run: as §1
# ETV5 = ETV5 (Homo sapiens, UniProt P41161 1-510); conditions: protein: recombinant; tags: N-terminal GST; dsDNA, one strand shown
# Chain of ETV5 (P41161 whole entry): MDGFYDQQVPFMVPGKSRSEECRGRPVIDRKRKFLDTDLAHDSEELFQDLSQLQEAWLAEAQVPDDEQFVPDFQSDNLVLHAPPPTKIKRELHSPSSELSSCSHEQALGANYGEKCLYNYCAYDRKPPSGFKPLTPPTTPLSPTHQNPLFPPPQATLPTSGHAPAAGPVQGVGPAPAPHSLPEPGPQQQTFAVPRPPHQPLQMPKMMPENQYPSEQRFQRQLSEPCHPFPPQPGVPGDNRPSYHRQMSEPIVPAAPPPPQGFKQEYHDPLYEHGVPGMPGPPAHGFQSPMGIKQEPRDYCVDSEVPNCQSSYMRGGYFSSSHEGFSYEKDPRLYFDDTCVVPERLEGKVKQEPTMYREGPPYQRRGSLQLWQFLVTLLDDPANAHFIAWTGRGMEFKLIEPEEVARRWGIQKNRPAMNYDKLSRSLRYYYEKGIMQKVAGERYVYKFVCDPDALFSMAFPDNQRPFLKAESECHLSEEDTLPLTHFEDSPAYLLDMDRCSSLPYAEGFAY
# How it was run: as §1
# HSF1 = HSF1 (Homo sapiens, UniProt Q00613 1-529); conditions: protein: recombinant; tags: N-terminal GST; chain copies: 3; dsDNA, one strand shown
# Chain of HSF1 (Q00613 whole entry): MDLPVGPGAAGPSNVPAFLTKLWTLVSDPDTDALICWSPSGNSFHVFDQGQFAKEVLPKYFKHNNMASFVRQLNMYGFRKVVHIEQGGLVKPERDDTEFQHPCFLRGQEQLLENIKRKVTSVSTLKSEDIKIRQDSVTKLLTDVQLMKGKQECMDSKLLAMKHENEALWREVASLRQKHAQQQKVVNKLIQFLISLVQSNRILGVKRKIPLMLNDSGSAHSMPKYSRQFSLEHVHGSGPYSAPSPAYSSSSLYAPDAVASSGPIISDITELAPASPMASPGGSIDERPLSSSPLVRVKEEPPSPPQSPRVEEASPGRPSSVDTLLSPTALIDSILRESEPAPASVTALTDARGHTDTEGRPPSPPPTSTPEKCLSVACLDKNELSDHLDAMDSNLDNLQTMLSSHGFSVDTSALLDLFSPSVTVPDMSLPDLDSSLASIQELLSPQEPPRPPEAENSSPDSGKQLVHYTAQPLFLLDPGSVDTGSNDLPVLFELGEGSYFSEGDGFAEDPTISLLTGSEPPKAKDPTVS
# How it was run: as §1
# SPIC = target: T8, SPIC (Homo sapiens, UniProt Q8N5J4 1-248); conditions: protein: recombinant; tags: N-terminal GST; dsDNA, one strand shown
# T8 sequence: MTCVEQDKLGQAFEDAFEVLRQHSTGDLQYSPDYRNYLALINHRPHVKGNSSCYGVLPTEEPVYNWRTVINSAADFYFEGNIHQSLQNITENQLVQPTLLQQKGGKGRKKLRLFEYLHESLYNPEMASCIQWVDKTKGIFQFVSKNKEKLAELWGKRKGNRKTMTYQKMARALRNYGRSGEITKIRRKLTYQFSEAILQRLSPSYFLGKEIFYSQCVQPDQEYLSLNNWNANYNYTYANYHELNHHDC
# How it was run: as §1
# ELF4 = ELF4 (Homo sapiens, UniProt Q99607 1-663); conditions: protein: recombinant; tags: N-terminal GST; dsDNA, one strand shown
# Chain of ELF4 (Q99607 whole entry): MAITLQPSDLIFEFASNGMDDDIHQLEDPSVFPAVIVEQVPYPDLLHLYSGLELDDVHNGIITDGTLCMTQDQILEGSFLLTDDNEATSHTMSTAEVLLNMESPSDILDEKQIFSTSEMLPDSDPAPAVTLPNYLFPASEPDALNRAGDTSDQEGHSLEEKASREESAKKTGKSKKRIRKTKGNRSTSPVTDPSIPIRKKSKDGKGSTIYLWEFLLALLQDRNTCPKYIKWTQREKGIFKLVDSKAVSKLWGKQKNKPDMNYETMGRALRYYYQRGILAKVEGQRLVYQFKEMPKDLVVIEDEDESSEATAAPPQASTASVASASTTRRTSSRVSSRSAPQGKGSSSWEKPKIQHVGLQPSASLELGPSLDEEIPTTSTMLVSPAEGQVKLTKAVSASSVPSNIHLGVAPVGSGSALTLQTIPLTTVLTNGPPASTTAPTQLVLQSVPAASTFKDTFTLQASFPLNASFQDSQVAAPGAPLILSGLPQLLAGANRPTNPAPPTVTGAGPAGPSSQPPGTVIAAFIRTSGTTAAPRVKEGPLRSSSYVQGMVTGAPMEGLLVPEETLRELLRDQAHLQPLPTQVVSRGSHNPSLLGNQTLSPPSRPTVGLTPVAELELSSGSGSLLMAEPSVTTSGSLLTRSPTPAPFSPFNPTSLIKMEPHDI
# How it was run: as §1
# ELK4 = target: T9, ELK4 (Homo sapiens, UniProt P28324-2 1-405); conditions: protein: recombinant; tags: N-terminal GST; dsDNA, one strand shown
# T9 sequence: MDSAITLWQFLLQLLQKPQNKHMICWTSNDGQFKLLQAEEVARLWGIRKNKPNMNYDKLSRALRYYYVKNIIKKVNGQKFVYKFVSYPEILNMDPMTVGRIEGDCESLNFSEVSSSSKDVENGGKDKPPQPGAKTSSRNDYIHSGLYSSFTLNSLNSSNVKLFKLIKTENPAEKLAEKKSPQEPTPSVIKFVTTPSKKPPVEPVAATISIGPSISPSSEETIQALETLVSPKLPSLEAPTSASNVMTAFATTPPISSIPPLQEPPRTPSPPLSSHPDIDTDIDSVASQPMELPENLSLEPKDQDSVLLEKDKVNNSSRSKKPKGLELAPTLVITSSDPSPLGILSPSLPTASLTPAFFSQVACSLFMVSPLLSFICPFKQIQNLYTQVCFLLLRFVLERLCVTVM
# How it was run: as §1
# ETV2 = target: T10, ETV2 (Homo sapiens, UniProt O00321 1-342); conditions: protein: recombinant; tags: N-terminal GST; dsDNA, one strand shown
# T10 sequence: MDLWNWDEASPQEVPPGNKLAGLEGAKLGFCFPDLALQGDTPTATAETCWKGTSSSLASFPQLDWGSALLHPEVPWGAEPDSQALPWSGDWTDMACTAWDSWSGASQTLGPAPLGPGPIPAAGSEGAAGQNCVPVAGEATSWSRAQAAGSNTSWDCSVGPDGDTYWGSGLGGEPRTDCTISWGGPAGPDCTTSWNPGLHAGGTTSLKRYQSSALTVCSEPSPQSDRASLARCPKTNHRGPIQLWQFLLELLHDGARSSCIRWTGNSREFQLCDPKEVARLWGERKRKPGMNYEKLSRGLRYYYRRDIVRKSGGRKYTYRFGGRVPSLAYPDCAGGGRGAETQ
# How it was run: as §1
# ELF3 = target: T11, ELF3 (Homo sapiens, UniProt P78545 1-371); conditions: protein: recombinant; tags: N-terminal GST; dsDNA, one strand shown
# T11 sequence: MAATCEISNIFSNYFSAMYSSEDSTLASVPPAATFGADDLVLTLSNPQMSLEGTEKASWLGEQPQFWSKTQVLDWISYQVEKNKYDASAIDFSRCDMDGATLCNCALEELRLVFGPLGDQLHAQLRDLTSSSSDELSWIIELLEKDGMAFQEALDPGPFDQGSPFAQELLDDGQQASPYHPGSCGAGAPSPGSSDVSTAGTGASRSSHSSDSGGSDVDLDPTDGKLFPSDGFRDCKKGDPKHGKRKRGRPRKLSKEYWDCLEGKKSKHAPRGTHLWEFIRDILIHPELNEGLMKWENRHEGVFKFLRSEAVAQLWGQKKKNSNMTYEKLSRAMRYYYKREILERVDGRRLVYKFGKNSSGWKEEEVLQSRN
# How it was run: as §1
# CRX = CRX (Homo sapiens, UniProt O43186 1-299); conditions: protein: recombinant; tags: N-terminal GST; dsDNA, one strand shown
# Chain of CRX (O43186 whole entry): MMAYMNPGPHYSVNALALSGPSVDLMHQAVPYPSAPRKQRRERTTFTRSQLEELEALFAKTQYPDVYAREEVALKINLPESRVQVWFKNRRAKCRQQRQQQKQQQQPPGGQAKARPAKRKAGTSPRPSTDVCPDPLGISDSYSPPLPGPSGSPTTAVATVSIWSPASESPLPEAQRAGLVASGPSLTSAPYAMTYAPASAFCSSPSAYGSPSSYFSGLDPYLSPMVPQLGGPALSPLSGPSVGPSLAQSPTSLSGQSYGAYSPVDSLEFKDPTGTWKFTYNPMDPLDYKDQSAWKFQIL
# How it was run: as §1
# ETV1 = ETV1 (Homo sapiens, UniProt P50549 1-477); conditions: protein: recombinant; tags: N-terminal GST; dsDNA, one strand shown
# Chain of ETV1 (P50549 whole entry): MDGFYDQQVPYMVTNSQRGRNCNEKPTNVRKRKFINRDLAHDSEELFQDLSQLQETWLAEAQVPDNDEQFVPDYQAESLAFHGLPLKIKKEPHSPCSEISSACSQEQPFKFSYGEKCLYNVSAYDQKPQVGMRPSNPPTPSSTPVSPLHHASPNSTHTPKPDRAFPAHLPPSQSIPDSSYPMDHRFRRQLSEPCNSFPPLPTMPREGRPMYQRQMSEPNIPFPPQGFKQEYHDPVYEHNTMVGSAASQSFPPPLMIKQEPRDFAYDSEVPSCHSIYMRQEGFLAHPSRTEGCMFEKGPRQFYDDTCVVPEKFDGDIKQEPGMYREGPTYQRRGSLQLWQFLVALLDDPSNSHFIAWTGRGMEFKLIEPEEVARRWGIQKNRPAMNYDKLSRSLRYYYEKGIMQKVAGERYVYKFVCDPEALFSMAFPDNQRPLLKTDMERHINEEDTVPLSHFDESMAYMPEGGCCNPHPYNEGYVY
# How it was run: as §1
sequence,measurement,setting,value
CTTGTG,binding signal,FLI1,"1.57 fold enrichment (6-mer frequency, TF over GST control)"
same,binding signal,ELK1,"1.58 fold enrichment (6-mer frequency, TF over GST control)"
same,binding signal,GABPA,"1.45 fold enrichment (6-mer frequency, TF over GST control)"
same,binding signal,ERG,"1.45 fold enrichment (6-mer frequency, TF over GST control)"
same,binding signal,ELF1,"1.46 fold enrichment (6-mer frequency, TF over GST control)"
same,binding signal,EHF,"1.44 fold enrichment (6-mer frequency, TF over GST control)"
same,binding signal,SPI1,"1.46 fold enrichment (6-mer frequency, TF over GST control)"
same,binding signal,SPIB,"1.68 fold enrichment (6-mer frequency, TF over GST control)"
same,binding signal,ELK3,"1.6 fold enrichment (6-mer frequency, TF over GST control)"
same,binding signal,FEV,"1.39 fold enrichment (6-mer frequency, TF over GST control)"
same,binding signal,ETV5,"1.51 fold enrichment (6-mer frequency, TF over GST control)"
same,binding signal,HSF1,"1.25 fold enrichment (6-mer frequency, TF over GST control)"
same,binding signal,SPIC,"1.45 fold enrichment (6-mer frequency, TF over GST control)"
same,binding signal,ELF4,"1.59 fold enrichment (6-mer frequency, TF over GST control)"
same,binding signal,ELK4,"1.26 fold enrichment (6-mer frequency, TF over GST control)"
same,binding signal,ETV2,"1.44 fold enrichment (6-mer frequency, TF over GST control)"
same,binding signal,ELF3,"1.5 fold enrichment (6-mer frequency, TF over GST control)"
same,binding signal,CRX,"1.25 fold enrichment (6-mer frequency, TF over GST control)"
same,binding signal,ETV1,"1.44 fold enrichment (6-mer frequency, TF over GST control)"
